Reference: the supplement of paper PMC9492666

Legend:
HCC1937 = assay: relative cell viability, compound + RSL3, vs DMSO (fraction of DMSO control); higher = less growth inhibition; conditions: 72 h
MDA-MB-231 = assay: as above; conditions: 72 h
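Note: breast cancer cell viability read out with the CCK-8 kit after co-treatment of each compound with the ferroptosis inducer RSL3.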

SMILES | relative cell viability (HCC1937) | relative cell viability (MDA-MB-231)
Nc1cccc(S(=O)(=O)N2CCCN(S(=O)(=O)c3ccc4c(c3)OCCO4)CC2)c1 + COC(=O)c1ccc([C@H]2c3[nH]c4ccccc4c3C[C@H](C(=O)OC)N2C(=O)CCl)cc1 [RSL3] | 0.382 | 0.632
CC(=O)Oc1cc(C(F)(F)F)ccc1C(=O)O [Triflusal] + COC(=O)c1ccc([C@H]2c3[nH]c4ccccc4c3C[C@H](C(=O)OC)N2C(=O)CCl)cc1 [RSL3] | 0.717 | 0.492
CCCCCCCCCc1ccc(B(O)O)cc1 [4-Nonylphenylboronic acid] + COC(=O)c1ccc([C@H]2c3[nH]c4ccccc4c3C[C@H](C(=O)OC)N2C(=O)CCl)cc1 [RSL3] | 0.546 | 0.732
CCCCCCCCCCCC1=C(O)C(=O)C=C(O)C1=O [Embelin] + COC(=O)c1ccc([C@H]2c3[nH]c4ccccc4c3C[C@H](C(=O)OC)N2C(=O)CCl)cc1 [RSL3] | 0.458 | 0.471
O=C(NCCS(=O)(=O)c1ccc(C(F)(F)F)cn1)c1ccc(Cl)cc1 + COC(=O)c1ccc([C@H]2c3[nH]c4ccccc4c3C[C@H](C(=O)OC)N2C(=O)CCl)cc1 [RSL3] | 0.362 | 0.525
O=C(c1c2ccccc2cc2ccccc12)N1CCC(N2CCC[C@@H](C(=O)N3CCOCC3)C2)CC1 + COC(=O)c1ccc([C@H]2c3[nH]c4ccccc4c3C[C@H](C(=O)OC)N2C(=O)CCl)cc1 [RSL3] | 0.352 | 0.366
CC(C)(Oc1ccc(C(=O)c2ccc(Cl)cc2)cc1)C(=O)O [Fenofibric acid] + COC(=O)c1ccc([C@H]2c3[nH]c4ccccc4c3C[C@H](C(=O)OC)N2C(=O)CCl)cc1 [RSL3] | 0.536 | 0.535
COC(=O)/C=C/c1cccc(N(Cc2ccc(-c3ccc(N(C)C)cc3)cc2)C(=O)C2CCCCC2)c1 [Fexaramine] + COC(=O)c1ccc([C@H]2c3[nH]c4ccccc4c3C[C@H](C(=O)OC)N2C(=O)CCl)cc1 [RSL3] | 0.316 | 0.601
CC(c1cc2ccccc2s1)N(O)C(N)=O (configuration not stated) [Zileuton] + COC(=O)c1ccc([C@H]2c3[nH]c4ccccc4c3C[C@H](C(=O)OC)N2C(=O)CCl)cc1 [RSL3] | 0.895 | 0.633
CCCCCCCCCCCCC/C=C/[C@@H](O)[C@@H](N)CO + COC(=O)c1ccc([C@H]2c3[nH]c4ccccc4c3C[C@H](C(=O)OC)N2C(=O)CCl)cc1 [RSL3] | 0.0823 | 0.167
O=C(ON1C(=O)CCC1=O)N1CCN(C(c2ccc(Cl)cc2)c2ccc(Cl)cc2)CC1 [Cravatt Reagent] + COC(=O)c1ccc([C@H]2c3[nH]c4ccccc4c3C[C@H](C(=O)OC)N2C(=O)CCl)cc1 [RSL3] | 0.55 | 0.716
CC(=O)O[C@H](CC=C(C)C)C1=CC(=O)c2c(O)ccc(O)c2C1=O [Acetyl shikonin] + COC(=O)c1ccc([C@H]2c3[nH]c4ccccc4c3C[C@H](C(=O)OC)N2C(=O)CCl)cc1 [RSL3] | 0.665 | 0.681
O=C(Nc1ccc(C(O)(C(F)(F)F)C(F)(F)F)cc1)c1ccccc1Cl + COC(=O)c1ccc([C@H]2c3[nH]c4ccccc4c3C[C@H](C(=O)OC)N2C(=O)CCl)cc1 [RSL3] | 0.489 | 0.616
CC(C)OC(=O)CCC/C=C\C[C@@H]1[C@@H](CC[C@@H](O)CCc2ccccc2)[C@H](O)C[C@@H]1O [Latanoprost] + COC(=O)c1ccc([C@H]2c3[nH]c4ccccc4c3C[C@H](C(=O)OC)N2C(=O)CCl)cc1 [RSL3] | 1.03 | 0.597
Cc1c(C)c2c(c(C)c1O)CCC(C)(COc1ccc(CC3SC(=O)NC3=O)cc1)O2 (configuration not stated) [Troglitazone] + COC(=O)c1ccc([C@H]2c3[nH]c4ccccc4c3C[C@H](C(=O)OC)N2C(=O)CCl)cc1 [RSL3] | 0.431 | 0.686
CCCCCC=CC(=O)CCc1ccc(O)c(OC)c1 [6-Shogaol] + COC(=O)c1ccc([C@H]2c3[nH]c4ccccc4c3C[C@H](C(=O)OC)N2C(=O)CCl)cc1 [RSL3] | 0.608 | 0.64
